# Assay results from paper PMC7862700, “An all-to-all approach to the identification of sequence-specific readers for epigenetic DNA modifications on cytosine”.
# How the values were obtained:
# Assay in all cases: DAPPL (digital affinity profiling via proximity ligation, sequencing); 10 mM Tris-HCl pH 7.5, 50 mM NaCl, 1 mM DTT, 4% glycerol, room temperature, 30 min; GST-TFs on glutathione beads, 16-mer random dsDNA library, 0.1% formaldehyde crosslink after washing; high values mean tight binding
# [1] = target: T1, FLI1 (Homo sapiens, UniProt Q01543 1-452); settings: protein: recombinant; tags: N-terminal GST; dsDNA, one strand shown
# T1 sequence: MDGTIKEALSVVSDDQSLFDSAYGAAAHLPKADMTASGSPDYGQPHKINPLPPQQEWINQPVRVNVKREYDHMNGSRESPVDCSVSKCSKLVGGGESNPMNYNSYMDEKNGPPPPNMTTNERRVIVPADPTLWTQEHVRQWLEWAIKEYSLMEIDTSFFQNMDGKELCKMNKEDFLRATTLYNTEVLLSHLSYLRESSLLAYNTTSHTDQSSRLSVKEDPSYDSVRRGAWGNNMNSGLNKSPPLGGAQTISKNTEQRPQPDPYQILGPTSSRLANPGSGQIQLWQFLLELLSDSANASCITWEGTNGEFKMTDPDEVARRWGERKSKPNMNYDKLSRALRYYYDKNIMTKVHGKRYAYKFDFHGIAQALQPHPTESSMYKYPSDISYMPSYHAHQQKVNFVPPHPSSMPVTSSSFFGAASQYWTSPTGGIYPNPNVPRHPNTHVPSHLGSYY
# Procedure, shortened: (§1)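 Beads coated with glutathione captured GST-fused human transcription factors that had been expressed in yeast, and the factors were then given DNA barcodes and pooled with a tag-only sample. The pools were incubated with 200 nmole of a random double-stranded 16-mer DNA library in Tris/NaCl/DTT/glycerol buffer for 30 min at room temperature, washed, crosslinked with 0.1% formaldehyde and proximity-ligated with BsaI/T4 ligase at 37 °C for 1 h. PCR amplification and Illumina NextSeq500 sequencing came last. Binding signal is each hexamer's read frequency for a factor divided by its frequency for the tag-only sample.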
# [2] = target: T2, ELK1 (Homo sapiens, UniProt P19419 1-428); settings: protein: recombinant; tags: N-terminal GST; dsDNA, one strand shown
# T2 sequence: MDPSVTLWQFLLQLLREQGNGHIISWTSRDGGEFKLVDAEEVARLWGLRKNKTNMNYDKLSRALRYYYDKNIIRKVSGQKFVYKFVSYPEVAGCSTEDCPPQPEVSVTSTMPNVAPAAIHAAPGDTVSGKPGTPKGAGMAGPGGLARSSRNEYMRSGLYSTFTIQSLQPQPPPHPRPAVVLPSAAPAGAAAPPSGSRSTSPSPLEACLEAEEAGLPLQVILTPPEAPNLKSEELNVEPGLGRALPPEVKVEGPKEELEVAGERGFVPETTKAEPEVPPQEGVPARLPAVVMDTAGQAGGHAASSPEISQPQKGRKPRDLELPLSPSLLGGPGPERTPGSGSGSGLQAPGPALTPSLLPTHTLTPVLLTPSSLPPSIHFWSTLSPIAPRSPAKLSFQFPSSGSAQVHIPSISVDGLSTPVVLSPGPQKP
# Procedure, shortened: as §1
# [3] = target: T3, GABPA (Homo sapiens, UniProt Q06546 1-454); settings: protein: recombinant; tags: N-terminal GST; dsDNA, one strand shown
# T3 sequence: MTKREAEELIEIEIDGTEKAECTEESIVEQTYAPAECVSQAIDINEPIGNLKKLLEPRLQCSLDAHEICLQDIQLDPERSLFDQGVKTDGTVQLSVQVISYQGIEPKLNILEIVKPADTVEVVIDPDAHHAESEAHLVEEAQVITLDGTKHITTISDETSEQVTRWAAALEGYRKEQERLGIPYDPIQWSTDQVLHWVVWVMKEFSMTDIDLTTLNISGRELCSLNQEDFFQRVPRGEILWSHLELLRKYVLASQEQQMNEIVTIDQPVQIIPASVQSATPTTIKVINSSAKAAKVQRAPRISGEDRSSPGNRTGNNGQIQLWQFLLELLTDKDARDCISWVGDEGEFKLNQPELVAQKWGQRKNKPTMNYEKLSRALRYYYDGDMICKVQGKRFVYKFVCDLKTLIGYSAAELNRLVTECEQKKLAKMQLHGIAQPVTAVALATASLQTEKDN
# Procedure, shortened: as §1
# [4] = target: T4, ERG (Homo sapiens, UniProt P11308 1-479); settings: protein: recombinant; tags: N-terminal GST; dsDNA, one strand shown
# T4 sequence: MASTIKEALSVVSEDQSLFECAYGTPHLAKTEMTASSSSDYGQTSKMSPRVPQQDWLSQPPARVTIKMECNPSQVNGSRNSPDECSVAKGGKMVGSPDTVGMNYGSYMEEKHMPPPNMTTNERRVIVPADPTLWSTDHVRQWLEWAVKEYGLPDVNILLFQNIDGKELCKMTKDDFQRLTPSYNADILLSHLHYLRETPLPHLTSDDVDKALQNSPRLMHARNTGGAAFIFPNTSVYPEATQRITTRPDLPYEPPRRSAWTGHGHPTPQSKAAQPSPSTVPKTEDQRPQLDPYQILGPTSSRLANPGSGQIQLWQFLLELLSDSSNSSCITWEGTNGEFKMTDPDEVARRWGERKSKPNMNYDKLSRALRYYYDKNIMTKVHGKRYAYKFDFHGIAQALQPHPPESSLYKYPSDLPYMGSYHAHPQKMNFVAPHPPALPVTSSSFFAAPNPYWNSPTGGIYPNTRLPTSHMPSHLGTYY
# Procedure, shortened: as §1
# [5] = target: ELF1 (Homo sapiens, UniProt P32519 1-619); settings: protein: recombinant; tags: N-terminal GST; dsDNA, one strand shown
# Procedure, shortened: as §1
# [6] = target: T5, EHF (Homo sapiens, UniProt Q9NZC4 1-300); settings: protein: recombinant; tags: N-terminal GST; dsDNA, one strand shown
# T5 sequence: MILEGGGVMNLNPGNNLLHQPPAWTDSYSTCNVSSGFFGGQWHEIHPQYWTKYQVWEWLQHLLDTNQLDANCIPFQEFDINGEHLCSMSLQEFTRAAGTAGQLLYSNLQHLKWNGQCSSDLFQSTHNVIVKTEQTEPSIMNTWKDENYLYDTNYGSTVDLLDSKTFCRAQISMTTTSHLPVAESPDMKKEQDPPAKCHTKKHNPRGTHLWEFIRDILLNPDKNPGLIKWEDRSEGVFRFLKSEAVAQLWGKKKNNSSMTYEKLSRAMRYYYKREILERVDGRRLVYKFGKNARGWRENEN
# Procedure, shortened: as §1
# [7] = target: SPI1 (Homo sapiens, UniProt P17947 1-270); settings: protein: recombinant; tags: N-terminal GST; dsDNA, one strand shown
# Procedure, shortened: as §1
# [8] = target: SPIB (Homo sapiens, UniProt Q01892 1-262); settings: protein: recombinant; tags: N-terminal GST; dsDNA, one strand shown
# Procedure, shortened: as §1
# [9] = target: T6, ELK3 (Homo sapiens, UniProt P41970 1-407); settings: protein: recombinant; tags: N-terminal GST; dsDNA, one strand shown
# T6 sequence: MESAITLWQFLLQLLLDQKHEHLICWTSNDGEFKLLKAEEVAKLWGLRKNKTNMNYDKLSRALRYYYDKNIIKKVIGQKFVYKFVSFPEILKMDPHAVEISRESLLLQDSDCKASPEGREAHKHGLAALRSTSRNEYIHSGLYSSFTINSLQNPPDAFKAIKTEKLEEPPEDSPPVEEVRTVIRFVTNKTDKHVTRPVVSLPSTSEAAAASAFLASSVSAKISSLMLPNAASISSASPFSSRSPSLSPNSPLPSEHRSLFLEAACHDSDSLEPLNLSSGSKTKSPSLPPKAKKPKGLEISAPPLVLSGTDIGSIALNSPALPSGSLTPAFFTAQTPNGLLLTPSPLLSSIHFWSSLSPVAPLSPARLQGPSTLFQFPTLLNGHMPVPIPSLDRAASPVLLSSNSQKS
# Procedure, shortened: as §1
# [10] = target: T7, FEV (Homo sapiens, UniProt Q99581 1-238); settings: protein: recombinant; tags: N-terminal GST; dsDNA, one strand shown
# T7 sequence: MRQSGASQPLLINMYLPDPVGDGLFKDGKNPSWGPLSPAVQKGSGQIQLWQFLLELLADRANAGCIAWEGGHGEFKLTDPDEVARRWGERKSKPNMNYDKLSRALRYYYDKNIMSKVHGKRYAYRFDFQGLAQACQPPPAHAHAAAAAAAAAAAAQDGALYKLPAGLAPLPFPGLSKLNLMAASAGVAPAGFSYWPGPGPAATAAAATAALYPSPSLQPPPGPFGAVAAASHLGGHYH
# Procedure, shortened: as §1
# [11] = target: ETV5 (Homo sapiens, UniProt P41161 1-510); settings: protein: recombinant; tags: N-terminal GST; dsDNA, one strand shown
# Procedure, shortened: as §1
# [12] = target: HSF1 (Homo sapiens, UniProt Q00613 1-529); settings: protein: recombinant; tags: N-terminal GST; chain copies: 3; dsDNA, one strand shown
# Procedure, shortened: as §1
# [13] = target: T8, SPIC (Homo sapiens, UniProt Q8N5J4 1-248); settings: protein: recombinant; tags: N-terminal GST; dsDNA, one strand shown
# T8 sequence: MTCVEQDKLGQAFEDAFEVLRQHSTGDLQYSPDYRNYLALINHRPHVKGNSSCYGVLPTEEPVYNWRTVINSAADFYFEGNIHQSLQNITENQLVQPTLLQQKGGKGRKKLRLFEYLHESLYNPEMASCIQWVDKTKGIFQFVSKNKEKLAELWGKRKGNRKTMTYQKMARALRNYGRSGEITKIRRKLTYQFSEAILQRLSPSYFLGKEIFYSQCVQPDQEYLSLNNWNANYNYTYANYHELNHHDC
# Procedure, shortened: as §1
# [14] = target: ELF4 (Homo sapiens, UniProt Q99607 1-663); settings: protein: recombinant; tags: N-terminal GST; dsDNA, one strand shown
# Procedure, shortened: as §1
# [15] = target: T9, ELK4 (Homo sapiens, UniProt P28324-2 1-405); settings: protein: recombinant; tags: N-terminal GST; dsDNA, one strand shown
# T9 sequence: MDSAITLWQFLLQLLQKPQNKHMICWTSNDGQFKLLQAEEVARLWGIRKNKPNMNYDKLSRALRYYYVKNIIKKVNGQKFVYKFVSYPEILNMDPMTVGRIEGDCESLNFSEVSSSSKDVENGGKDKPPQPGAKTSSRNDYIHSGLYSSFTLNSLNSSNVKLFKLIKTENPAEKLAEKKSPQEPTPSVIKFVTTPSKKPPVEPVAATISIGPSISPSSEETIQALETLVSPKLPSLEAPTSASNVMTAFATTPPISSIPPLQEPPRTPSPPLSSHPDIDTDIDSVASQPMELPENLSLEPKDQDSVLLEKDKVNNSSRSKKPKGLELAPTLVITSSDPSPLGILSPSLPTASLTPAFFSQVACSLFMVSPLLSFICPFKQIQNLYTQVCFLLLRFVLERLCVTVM
# Procedure, shortened: as §1
# [16] = target: T10, ETV2 (Homo sapiens, UniProt O00321 1-342); settings: protein: recombinant; tags: N-terminal GST; dsDNA, one strand shown
# T10 sequence: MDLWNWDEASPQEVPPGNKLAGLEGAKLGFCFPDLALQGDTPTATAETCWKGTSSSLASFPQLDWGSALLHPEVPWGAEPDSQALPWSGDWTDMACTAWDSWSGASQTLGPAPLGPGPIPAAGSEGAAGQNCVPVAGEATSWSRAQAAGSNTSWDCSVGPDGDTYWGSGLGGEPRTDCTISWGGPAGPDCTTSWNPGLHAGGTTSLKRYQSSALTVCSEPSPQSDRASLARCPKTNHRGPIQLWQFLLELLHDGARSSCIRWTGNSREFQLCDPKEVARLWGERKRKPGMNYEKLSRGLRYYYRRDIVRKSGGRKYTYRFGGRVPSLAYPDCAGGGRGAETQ
# Procedure, shortened: as §1
# [17] = target: T11, ELF3 (Homo sapiens, UniProt P78545 1-371); settings: protein: recombinant; tags: N-terminal GST; dsDNA, one strand shown
# T11 sequence: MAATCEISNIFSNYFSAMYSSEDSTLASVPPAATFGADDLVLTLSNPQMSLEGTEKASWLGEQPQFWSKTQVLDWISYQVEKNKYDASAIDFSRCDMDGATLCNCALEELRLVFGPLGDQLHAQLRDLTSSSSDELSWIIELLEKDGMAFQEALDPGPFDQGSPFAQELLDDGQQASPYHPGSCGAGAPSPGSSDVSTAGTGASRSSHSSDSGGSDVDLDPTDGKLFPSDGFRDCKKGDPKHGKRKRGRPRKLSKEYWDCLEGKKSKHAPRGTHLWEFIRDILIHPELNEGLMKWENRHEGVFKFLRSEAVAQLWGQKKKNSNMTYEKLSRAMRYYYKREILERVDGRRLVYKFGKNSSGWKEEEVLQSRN
# Procedure, shortened: as §1
# [18] = target: CRX (Homo sapiens, UniProt O43186 1-299); settings: protein: recombinant; tags: N-terminal GST; dsDNA, one strand shown
# Procedure, shortened: as §1
# [19] = target: ETV1 (Homo sapiens, UniProt P50549 1-477); settings: protein: recombinant; tags: N-terminal GST; dsDNA, one strand shown
# Procedure, shortened: as §1
# Chain of ETV5 (P41161 whole entry): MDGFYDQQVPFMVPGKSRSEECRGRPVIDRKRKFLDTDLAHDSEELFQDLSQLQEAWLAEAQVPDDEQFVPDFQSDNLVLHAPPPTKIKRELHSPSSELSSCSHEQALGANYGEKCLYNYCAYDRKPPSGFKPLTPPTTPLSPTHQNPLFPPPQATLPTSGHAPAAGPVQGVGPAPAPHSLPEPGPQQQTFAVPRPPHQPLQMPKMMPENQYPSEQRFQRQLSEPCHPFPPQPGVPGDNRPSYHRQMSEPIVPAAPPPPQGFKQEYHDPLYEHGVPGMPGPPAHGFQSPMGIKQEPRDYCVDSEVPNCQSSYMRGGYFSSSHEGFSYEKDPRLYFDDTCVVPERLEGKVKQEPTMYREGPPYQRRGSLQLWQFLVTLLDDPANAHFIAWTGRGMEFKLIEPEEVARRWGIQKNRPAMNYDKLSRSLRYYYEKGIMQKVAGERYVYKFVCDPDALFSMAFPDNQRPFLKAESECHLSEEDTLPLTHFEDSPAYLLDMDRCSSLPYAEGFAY
# Chain of CRX (O43186 whole entry): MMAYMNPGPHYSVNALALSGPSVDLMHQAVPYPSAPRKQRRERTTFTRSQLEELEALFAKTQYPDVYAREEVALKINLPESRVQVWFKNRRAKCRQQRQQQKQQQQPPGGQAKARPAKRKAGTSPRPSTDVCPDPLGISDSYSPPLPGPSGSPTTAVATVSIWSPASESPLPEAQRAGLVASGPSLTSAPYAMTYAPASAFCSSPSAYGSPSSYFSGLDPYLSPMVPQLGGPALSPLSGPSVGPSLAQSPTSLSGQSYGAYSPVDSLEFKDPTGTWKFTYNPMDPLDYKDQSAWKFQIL
# Chain of ETV1 (P50549 whole entry): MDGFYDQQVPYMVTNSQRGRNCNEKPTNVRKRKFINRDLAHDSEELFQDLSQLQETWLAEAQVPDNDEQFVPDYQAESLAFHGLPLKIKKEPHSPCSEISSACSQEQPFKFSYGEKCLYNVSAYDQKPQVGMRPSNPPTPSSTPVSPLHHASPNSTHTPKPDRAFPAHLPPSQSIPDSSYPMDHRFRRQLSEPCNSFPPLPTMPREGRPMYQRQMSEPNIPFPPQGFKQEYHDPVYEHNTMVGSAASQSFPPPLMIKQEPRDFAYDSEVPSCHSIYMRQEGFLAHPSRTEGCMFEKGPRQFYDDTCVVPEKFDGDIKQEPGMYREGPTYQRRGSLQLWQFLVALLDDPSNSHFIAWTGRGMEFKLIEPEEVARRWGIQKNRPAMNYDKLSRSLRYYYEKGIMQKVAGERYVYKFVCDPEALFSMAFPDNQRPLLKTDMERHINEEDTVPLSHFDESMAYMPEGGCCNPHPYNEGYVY
# Chain of SPIB (Q01892 whole entry): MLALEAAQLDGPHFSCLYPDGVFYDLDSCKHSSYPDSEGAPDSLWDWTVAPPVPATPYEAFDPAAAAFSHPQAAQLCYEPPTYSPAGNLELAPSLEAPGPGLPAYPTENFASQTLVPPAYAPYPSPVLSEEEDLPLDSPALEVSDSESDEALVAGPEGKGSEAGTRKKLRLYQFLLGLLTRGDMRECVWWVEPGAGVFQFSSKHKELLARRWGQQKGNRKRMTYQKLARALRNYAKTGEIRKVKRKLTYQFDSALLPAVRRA
# Chain of ELF4 (Q99607 whole entry): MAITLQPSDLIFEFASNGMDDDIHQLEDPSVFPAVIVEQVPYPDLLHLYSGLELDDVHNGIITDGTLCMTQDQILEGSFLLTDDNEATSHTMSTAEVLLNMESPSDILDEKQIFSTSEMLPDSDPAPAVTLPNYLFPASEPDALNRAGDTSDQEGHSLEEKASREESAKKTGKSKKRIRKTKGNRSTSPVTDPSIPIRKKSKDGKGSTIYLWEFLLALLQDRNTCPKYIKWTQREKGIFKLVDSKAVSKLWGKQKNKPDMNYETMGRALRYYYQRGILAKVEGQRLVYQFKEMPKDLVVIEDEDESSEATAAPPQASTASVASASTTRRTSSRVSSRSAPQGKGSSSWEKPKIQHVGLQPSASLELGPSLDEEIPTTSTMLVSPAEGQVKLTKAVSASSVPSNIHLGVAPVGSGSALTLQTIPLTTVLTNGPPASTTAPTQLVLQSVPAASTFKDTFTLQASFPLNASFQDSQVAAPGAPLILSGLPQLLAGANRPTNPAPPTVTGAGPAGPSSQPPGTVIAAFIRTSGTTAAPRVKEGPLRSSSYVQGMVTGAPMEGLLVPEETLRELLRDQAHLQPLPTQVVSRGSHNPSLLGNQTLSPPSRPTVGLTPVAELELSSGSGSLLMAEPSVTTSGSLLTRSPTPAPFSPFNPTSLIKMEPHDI
# Chain of ELF1 (P32519 whole entry): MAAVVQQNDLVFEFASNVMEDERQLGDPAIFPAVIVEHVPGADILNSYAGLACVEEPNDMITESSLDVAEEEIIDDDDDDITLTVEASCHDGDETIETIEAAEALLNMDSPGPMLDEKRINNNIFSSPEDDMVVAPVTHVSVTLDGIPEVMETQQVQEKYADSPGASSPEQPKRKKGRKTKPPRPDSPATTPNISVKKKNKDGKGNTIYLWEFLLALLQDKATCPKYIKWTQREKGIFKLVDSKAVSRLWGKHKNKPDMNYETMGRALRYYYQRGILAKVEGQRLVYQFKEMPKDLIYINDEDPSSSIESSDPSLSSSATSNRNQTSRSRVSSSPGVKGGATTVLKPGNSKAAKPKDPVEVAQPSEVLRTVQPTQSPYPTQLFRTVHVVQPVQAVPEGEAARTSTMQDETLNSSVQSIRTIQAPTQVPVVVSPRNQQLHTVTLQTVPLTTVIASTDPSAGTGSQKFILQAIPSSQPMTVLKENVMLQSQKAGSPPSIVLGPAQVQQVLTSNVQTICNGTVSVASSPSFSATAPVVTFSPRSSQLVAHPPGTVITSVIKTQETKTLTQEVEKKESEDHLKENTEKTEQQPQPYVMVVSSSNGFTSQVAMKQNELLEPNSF
# Chain of HSF1 (Q00613 whole entry): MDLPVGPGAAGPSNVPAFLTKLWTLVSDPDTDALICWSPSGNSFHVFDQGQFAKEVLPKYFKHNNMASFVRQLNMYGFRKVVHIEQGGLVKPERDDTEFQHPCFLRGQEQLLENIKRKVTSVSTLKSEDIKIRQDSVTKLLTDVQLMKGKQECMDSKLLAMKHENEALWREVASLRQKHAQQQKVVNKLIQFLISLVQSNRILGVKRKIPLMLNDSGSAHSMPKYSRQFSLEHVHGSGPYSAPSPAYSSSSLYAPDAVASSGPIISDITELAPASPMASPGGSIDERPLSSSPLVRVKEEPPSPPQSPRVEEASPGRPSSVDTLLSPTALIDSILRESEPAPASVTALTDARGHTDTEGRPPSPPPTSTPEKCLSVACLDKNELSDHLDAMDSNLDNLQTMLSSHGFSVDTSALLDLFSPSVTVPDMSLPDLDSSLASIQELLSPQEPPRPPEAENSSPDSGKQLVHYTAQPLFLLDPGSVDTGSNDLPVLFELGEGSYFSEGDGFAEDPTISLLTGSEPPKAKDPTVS
sequence,measurement,setting,value
AATAGC,binding signal,[1],"1.17 fold enrichment (6-mer frequency, TF over GST control)"
same,binding signal,[2],"1.14 fold enrichment (6-mer frequency, TF over GST control)"
same,binding signal,[3],"1.17 fold enrichment (6-mer frequency, TF over GST control)"
same,binding signal,[4],"1.12 fold enrichment (6-mer frequency, TF over GST control)"
same,binding signal,[5],"1.09 fold enrichment (6-mer frequency, TF over GST control)"
same,binding signal,[6],"1.23 fold enrichment (6-mer frequency, TF over GST control)"
same,binding signal,[7],"1.15 fold enrichment (6-mer frequency, TF over GST control)"
same,binding signal,[8],"1.16 fold enrichment (6-mer frequency, TF over GST control)"
same,binding signal,[9],"1.1 fold enrichment (6-mer frequency, TF over GST control)"
same,binding signal,[10],"1.18 fold enrichment (6-mer frequency, TF over GST control)"
same,binding signal,[11],"1.19 fold enrichment (6-mer frequency, TF over GST control)"
same,binding signal,[12],"1.07 fold enrichment (6-mer frequency, TF over GST control)"
same,binding signal,[13],"1.01 fold enrichment (6-mer frequency, TF over GST control)"
same,binding signal,[14],"1.15 fold enrichment (6-mer frequency, TF over GST control)"
same,binding signal,[15],"1.19 fold enrichment (6-mer frequency, TF over GST control)"
same,binding signal,[16],"1.17 fold enrichment (6-mer frequency, TF over GST control)"
same,binding signal,[17],"1.23 fold enrichment (6-mer frequency, TF over GST control)"
same,binding signal,[18],"1.15 fold enrichment (6-mer frequency, TF over GST control)"
same,binding signal,[19],"1.13 fold enrichment (6-mer frequency, TF over GST control)"
